Results taken from PubChem BioAssay AID1159580 (chemical genetic matrix, 2015).
Values joined by “and” are separate entries in the source; they are usually repeats but may differ in a detail not shown here. Equal values may be shown once. Among all 5,500 compounds or so, about 2,000 (36%) were called active. Roughly 18% stayed inconclusive and do not appear here. Rule as the data show it: active = normalized growth mostly below about 0.91 (no sharp cut-off); inconclusive = no clear call, values can overlap the other calls; inactive = mostly above about 0.92. This is one part of the list.

Assay: chemical genetic growth profiling, strain panel (AID 1159580);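 also: tested at 20 µM; growth read once vehicle control cultures reached saturation at 30 °C; 1 = growth at the plate median or of vehicle wells; lower values mean less growth of the strain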
Details: growth OD

Measured: normalized growth

CCN(Cc1ccncc1)C(=O)C(CO)c1ccccc1 (stereo unspecified)
inactive: S. cerevisiae deletion strains, locus YJR075W, strain HOC1, active compounds read low 0.989 | S. cerevisiae deletion strains, locus YKL009W, strain mrt4, active compounds read low 1.01 | S. cerevisiae deletion strains, locus YKL068W, active compounds read low 0.982 | S. cerevisiae deletion strains, locus YKL085W, strain MDH1 (second series), active compounds read low 0.977 | S. cerevisiae deletion strains, locus YKL085W, strain MDH1, active compounds read low 0.977 | S. cerevisiae deletion strains, locus YKL160W, strain elf1, active compounds read low 1.02 | S. cerevisiae deletion strains, locus YKL190W, strain CNB1, active compounds read low 0.992 | S. cerevisiae deletion strains, locus YKR001C, strain vps1, active compounds read low 0.999 | S. cerevisiae deletion strains, locus YKR026C, strain gcn3, active compounds read low 1.04 | S. cerevisiae deletion strains, locus YKR091W, strain srl3, active compounds read low 1.02 | S. cerevisiae deletion strains, locus YLL001W, strain dnm1, active compounds read low 1.02 | S. cerevisiae deletion strains, locus YLL026W, active compounds read low 1.03 | S. cerevisiae deletion strains, locus YLL041C, strain sdh2, active compounds read low 1.02 | S. cerevisiae deletion strains, locus YLR027C, strain aat2, active compounds read low 1.02 | S. cerevisiae deletion strains, locus YLR039C, strain RIC1, active compounds read low 0.977 | S. cerevisiae deletion strains, locus YLR058C, strain SHM2, active compounds read low 0.998 | S. cerevisiae deletion strains, locus YLR102C, strain apc9, active compounds read low 0.991 | S. cerevisiae deletion strains, locus YLR113W, strain HOG1, active compounds read low 0.988 | S. cerevisiae deletion strains, locus YLR221C, strain rsa3, active compounds read low 1.03 | S. cerevisiae deletion strains, locus YLR258W, strain gsy2, active compounds read low 1.05 | S. cerevisiae deletion strains, locus YLR262C, strain YPT6 (second series), active compounds read low 1.07 | S. cerevisiae deletion strains, locus YLR262C, strain YPT6, active compounds read low 1.01 | S. cerevisiae deletion strains, locus YLR268W, strain sec22, active compounds read low 0.954 | S. cerevisiae deletion strains, locus YLR320W, strain mms22, active compounds read low 1.02 | S. cerevisiae deletion strains, locus YLR330W, strain CHS5, active compounds read low 0.991 | S. cerevisiae deletion strains, locus YLR342W, strain FKS1 (second series), active compounds read low 1.05 | S. cerevisiae deletion strains, locus YLR342W, strain FKS1, active compounds read low 1.02 | S. cerevisiae deletion strains, locus YLR357W, strain rsc2, active compounds read low 1.04 | S. cerevisiae deletion strains, locus YLR370C, strain arc18, active compounds read low 1.03 | S. cerevisiae deletion strains, locus YLR371W, strain rom2, active compounds read low 0.989 | S. cerevisiae deletion strains, locus YLR384C, strain iki3, active compounds read low 1.03 | S. cerevisiae deletion strains, locus YLR418C, strain cdc73, active compounds read low 0.995 | S. cerevisiae deletion strains, locus YML016C, strain PPZ1, active compounds read low 1 | S. cerevisiae deletion strains, locus YML032C, strain rad52, active compounds read low 0.978 | S. cerevisiae deletion strains, locus YML120C, strain ndi1, active compounds read low 1.03 | S. cerevisiae deletion strains, locus YML124C, strain tub3, active compounds read low 0.997 | S. cerevisiae deletion strains, locus YMR058W, strain fet3, active compounds read low 1.02 | S. cerevisiae deletion strains, locus YMR078C, strain ctf18, active compounds read low 0.999 | S. cerevisiae deletion strains, locus YMR125W, strain sto1, active compounds read low 1.03 | S. cerevisiae deletion strains, locus YMR129W, active compounds read low 1.02 | S. cerevisiae deletion strains, locus YMR205C, strain PFK2, active compounds read low 1.05 | S. cerevisiae deletion strains, locus YMR223W, strain ubp8, active compounds read low 1.02 | S. cerevisiae deletion strains, locus YMR231W, strain pep5, active compounds read low 1.03 | S. cerevisiae deletion strains, locus YMR263W, strain SAP30, active compounds read low 0.999 and 1 | S. cerevisiae deletion strains, locus YMR307W, strain GAS1, active compounds read low 1.05 and 1.01 | S. cerevisiae deletion strains, locus YNL067W, strain RPL9B, active compounds read low 0.98 | S. cerevisiae deletion strains, locus YNL071W, strain lat1, active compounds read low 1.03 | S. cerevisiae deletion strains, locus YNL128W, strain TEP1, active compounds read low 0.985 | S. cerevisiae deletion strains, locus YNL153C, strain GIM3, active compounds read low 0.992 | S. cerevisiae deletion strains, locus YNL175C, strain NOP13, active compounds read low 0.995 | S. cerevisiae deletion strains, locus YNL183C, strain NPR1, active compounds read low 0.944 | S. cerevisiae deletion strains, locus YNL197C, strain WHI3, active compounds read low 1.02 | S. cerevisiae deletion strains, locus YNL209W, strain ssb2, active compounds read low 1.04 | S. cerevisiae deletion strains, locus YNL224C, strain SQS1, active compounds read low 1 | S. cerevisiae deletion strains, locus YNL233W, strain BNI4, active compounds read low 1 | S. cerevisiae deletion strains, locus YNL248C, strain rpa49, active compounds read low 1.02 | S. cerevisiae deletion strains, locus YNL250W, strain rad50, active compounds read low 0.982 | S. cerevisiae deletion strains, locus YNL271C, strain bni1, active compounds read low 0.982 | S. cerevisiae deletion strains, locus YNL298W, strain CLA4, active compounds read low 1 | S. cerevisiae deletion strains, locus YNL307C, strain MCK1, active compounds read low 0.994 | S. cerevisiae deletion strains, locus YNL322C, strain KRE1 (second series), active compounds read low 1.03 | S. cerevisiae deletion strains, locus YNL322C, strain KRE1, active compounds read low 0.992 | S. cerevisiae deletion strains, locus YNR049C, strain mso1, active compounds read low 1.04 | S. cerevisiae deletion strains, locus YNR052C, strain pop2, active compounds read low 0.991 | S. cerevisiae deletion strains, locus YOL006C, strain TOP1, active compounds read low 0.948 | S. cerevisiae deletion strains, locus YOL012C, strain htz1 0.82 | S. cerevisiae deletion strains, locus YOL147C, strain pex11, active compounds read low 0.986 | S. cerevisiae deletion strains, locus YOR001W, strain rrp6, active compounds read low 1.02 | S. cerevisiae deletion strains, locus YOR061W, strain CKA2, active compounds read low 0.988 | S. cerevisiae deletion strains, locus YOR069W, strain VPS5, active compounds read low 1 | S. cerevisiae deletion strains, locus YOR070C, strain gyp1, active compounds read low 1.02 | S. cerevisiae deletion strains, locus YOR080W, strain dia2, active compounds read low 1.03 | S. cerevisiae deletion strains, locus YOR083W, strain WHI5 (second series), active compounds read low 1 | S. cerevisiae deletion strains, locus YOR083W, strain WHI5, active compounds read low 1.01 | S. cerevisiae deletion strains, locus YOR106W, strain vam3, active compounds read low 1.03 | S. cerevisiae deletion strains, locus YOR136W, strain idh2, active compounds read low 0.997 | S. cerevisiae deletion strains, locus YOR144C, strain elg1, active compounds read low 0.992 | S. cerevisiae deletion strains, locus YOR184W, strain ser1, active compounds read low 1.01 | S. cerevisiae deletion strains, locus YOR231W, strain MKK1, active compounds read low 0.987 | S. cerevisiae deletion strains, locus YOR265W, strain rbl2, active compounds read low 1.02 | S. cerevisiae deletion strains, locus YOR270C, strain vph1, active compounds read low 1.05 | S. cerevisiae deletion strains, locus YOR290C, strain snf2, active compounds read low 1.01 | S. cerevisiae deletion strains, locus YOR316C, strain cot1, active compounds read low 0.984 | S. cerevisiae deletion strains, locus YPL051W, strain arl3, active compounds read low 1.04 | S. cerevisiae deletion strains, locus YPL055C, strain LGE1, active compounds read low 1 | S. cerevisiae deletion strains, locus YPL078C, strain atp4, active compounds read low 1.02 | S. cerevisiae deletion strains, locus YPL106C, strain sse1, active compounds read low 1.02 | S. cerevisiae deletion strains, locus YPL240C, strain hsp82, active compounds read low 1.03 | S. cerevisiae deletion strains, locus YPL241C, strain CIN2, active compounds read low 0.999 | S. cerevisiae deletion strains, locus YPL256C, strain CLN2, active compounds read low 0.977 | S. cerevisiae deletion strains, locus YPR119W, strain clb2, active compounds read low 0.987 | S. cerevisiae deletion strains, locus YPR141C, strain kar3, active compounds read low 0.99 | S. cerevisiae deletion strains, locus YPR163C, strain tif3, active compounds read low 0.982 | S. cerevisiae deletion strains, locus YPR167C, strain met16, active compounds read low 0.973 | S. cerevisiae deletion strains, strain wtn01, active compounds read low 0.991 | S. cerevisiae strains, strain wild type, active compounds read low 0.995
